Source: the supplement of paper PMC6555819

Assays:
Assay in all cases: PBM binding z-score (relative to random genomic background probes); higher = stronger binding; sequences stand for … in GC…GCGATTGACAGCGTAGAATGAAGG
[1] = tested on: PPARg:RXRa DBDmut IVT, anti-RXR (DBD mutation: RXRa K156A/R161A, NR concentration 270 nM, RXRa partner concentration 90 nM)
In short: (§1)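 Antibodies against each partner of ligand-free nuclear receptor dimers (one per run) detected binding on custom Agilent 4×180K protein-binding microarrays after 1 h incubation. The double-stranded probes had 34-nt variable regions carrying direct-repeat seeds, single-nucleotide variants, half-site ablations and random human genomic background sequences. Binding z-scores, from regression-normalized fluorescence, use the random background probes as reference.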

[2] = tested on: PPARg:RXRa IVT, anti-PPARg (NR concentration 270 nM, RXRa partner concentration 90 nM)
In short: as §1

[3] = tested on: PPARg DBDmut:RXRa IVT, anti-PPARg (DBD mutation: PPARg1 K132A/R137A, NR concentration 270 nM, RXRa partner concentration 90 nM)
In short: as §1

[4] = tested on: PPARg DBDmut IVT, anti-PPARg (DBD mutation: PPARg1 K132A/R137A, NR concentration 270 nM)
In short: as §1

[5] = tested on: PPARg homodimer (NR concentration 180 nM)
In short: as §1

[6] = tested on: PXR:RXRa (NR concentration 270 nM, RXRa partner concentration 90 nM)
In short: as §1

[7] = tested on: PXR homodimer (NR concentration 270 nM)
In short: as §1

[8] = tested on: RARa:RXR (NR concentration 270 nM, RXRa partner concentration 90 nM)
In short: as §1

[9] = tested on: RARa homodimer (NR concentration 270 nM)
In short: as §1

[10] = tested on: RARb:RXRa (NR concentration 270 nM, RXRa partner concentration 90 nM)
In short: as §1

Sequence	PBM binding z-score [1]	PBM binding z-score [2]	PBM binding z-score [3]	PBM binding z-score [4]	PBM binding z-score [5]	PBM binding z-score [6]	PBM binding z-score [7]	PBM binding z-score [8]	PBM binding z-score [9]	PBM binding z-score [10]
ACTCGGAGGACAAAAGTCAGAGCTACGCCAGTGA	0.176	-0.114	-1.08	-0.828	0.0197	-0.626	-0.332	-0.564	-0.279	0.928
GCTAGTTGGTCAGTAAAAGGTCGCACACCGGTCG	0.512	1.32	-0.491	-0.677	1.76	2.07	-0.218	2.6	0.227	2.34
CCTACTGGGCCAAGGTCATTCATCAGTCAAAGCA	4	4.59	-0.258	-0.0447	2.02	3.93	1.66	3.84	0.345	3.34
TCGAGCAGGTTAGTCGGGGCATTCAGCCAACATA	0.239	0.431	-0.862	-0.407	-0.0263	0.125	-0.131	0.109	-0.676	0.557
GGAACGAGGGCAAGGTGATAGCAGAGTTTGATGG	3.43	3.26	-0.452	-0.737	0.922	0.851	1.06	0.793	0.23	2.78
ACTATTAGTTGAAACGAGGGCAACCGATAGGTTG	0.662	1.73	1.09	0.692	0.274	2.71	0.569	1.38	0.873	1.27
TCTAGTTGGTCAAAGGTCAGACACTCGAAATGCG	3.43	5.86	1.03	0.417	4.36	4.74	1.67	6.17	3.82	4.53
GGTATTAGTTGAAAGGGCAACCGAATGATTCTCG	0.803	1.67	1.15	0.67	2.69	1.23	1.44	1.88	2.51	2.42
CGAACTAGGTCAAGGACAGTGGATCTCCGCACGC	8.19	7.79	1.43	0.272	0.876	0.906	-0.161	1.62	0.0729	3.84
ACTATTAGTTGAGACGAGGACAACCGATAGGTTG	0.000503	0.208	0.291	0.661	0.842	0.431	0.155	1.33	0.918	0.366
CCTACTGGGCCAAAAAGGTCATTGGTGCCGATAA	3.78	4.13	-0.644	-0.94	3.28	4.9	5.2	5.26	0.489	4.07
AGTCAAAGTTCATCTAGGTAACGTTAGATATGCT	1.25	3.81	1.67	1.07	2.67	5.32	7.67	4.08	0.982	5
CCTATTGGGCCACGAAAGGTCATTGATTCAGTGA	4.26	4.09	0.172	-0.271	5.52	5.82	1.47	5.93	2.11	4.13
CATTACGGGTCAAGGTTATAGCACGGGTGGTACG	3.5	4.53	0.969	1.08	2.26	3.72	0.701	4.69	1.58	4.43
CCAGACAGGTGAGAAGGTAACTTAGCCTCGATTA	0.936	0.458	0.104	-0.619	1.19	-0.169	0.402	0.0746	0.973	0.689
CCTAATGGGCCAAAGGTCATTGATTCCAATGCTC	3.94	6.02	0.0676	-0.678	4.32	5.26	1.81	6.51	1.99	4.57
GCTTACGGGTCAAAGGTTATAGAATGAATAGAAT	4.71	5.44	1.37	1.09	1.73	6.07	0.466	8.42	0.715	4.59
TCTTGTAGATCAGGCAGGTTAAGAAAGCCTGAGT	1.29	-0.151	0.127	-0.335	-0.356	0.175	-0.218	0.0754	0.0377	0.0689
AATACAGGGTCATCGTAGGCCACAGTACGCACAG	3.1	4.6	2.5	1.08	2.97	5.59	0.511	5.47	1.06	4.59
CCAGACAGGTGAGACGGTAACTCAGCCTCGATTA	1.25	0.131	0.0493	-0.407	1	-0.403	0.193	-0.309	0.615	0.413
GCATATAGGTAATACAAGGTGAACGTCCGATTGT	4.57	3.63	0.578	0.846	0.673	0.252	0.124	1.37	0.675	0.51
CGAACGAGGGCATGAGTTGATACCAAATGCCGAT	2.76	2.32	-0.303	-0.419	0.59	0.723	0.347	0.695	-0.402	2.03
TTACCATGGTGAAGGTCGTTGATCCCTCTGTAGA	-0.0288	0.772	-0.132	-0.462	0.317	1.1	0.0781	0.942	-0.727	0.811
TCTAGTTGGTCACGGAGGTGACACACGACGGGTA	2.02	3.37	1.22	0.542	1.15	0.71	-0.119	0.781	0.338	1.82

Sequence	PBM binding z-score [1]	PBM binding z-score [2]	PBM binding z-score [3]	PBM binding z-score [4]	PBM binding z-score [5]	PBM binding z-score [6]	PBM binding z-score [7]	PBM binding z-score [8]	PBM binding z-score [9]	PBM binding z-score [10]
GTACCAAGGTGAATAGGTCGTTGAGGAGTAGGCG	1.82	2.41	-0.447	-0.52	1.24	0.61	0.0954	1.74	0.334	1.99
CAAGCTAGGTCACGAAAGGTCAAAGTCGAATGAC	5.1	6.14	2.17	-0.0947	7.93	7.36	3.04	7.85	4.08	5.61
CGAACTAGGTCAAGGACAGTGATTCTCCGCACGC	8.31	8.3	2.89	2.07	1.69	1.37	-0.0135	2.28	0.11	4.21
ACTATTAGTTGACTTAGGGTAACCGATACGACGC	0.838	0.626	1.67	1.36	0.663	0.483	0.517	0.73	0.861	0.582
CCTACTGGGCCACAAAGGTCATTGATGCCGATAA	4.98	5.53	0.0367	-0.795	3.95	5.34	5.11	5.76	1.78	4.2
TCTCTGAGGACACGAAGGTCAGAGCTTTCCAGAG	1.47	1.68	0.539	-0.166	0.898	2.18	1.25	2.04	-0.145	3.29
TCGAGTAGGTTAGGGACATTCAGAATGGCGTCGA	1.85	1.17	-0.378	-1.4	0.27	-0.0606	-0.414	0.186	-0.0818	0.661
ATCGAAAGGTCGTGGTGAGTATAGAGAAAGGGAA	1.03	2.12	1.47	1.03	1.89	3.3	0.954	3.84	1.77	4.27
CCTAGCAGGCCAGAGTCACTCAAGCATTTCGCTT	0.697	-0.158	-1.34	-1.29	0.134	-0.712	-0.709	-0.507	-0.47	-0.0457
ATCGAAAGGTCGAGGTGAGGATAGAGAAAGGGAA	0.551	2.41	1.29	0.836	1.63	2.46	0.644	3.16	0.718	4.06
TCTTGTAGATCGAGCAGGTTAAGAAAGCCTGAGT	1.19	-0.156	0.439	0.279	0.237	0.342	-0.0974	0.496	-0.293	-0.102
GCTAGCGGGCCATTTGGGTCACTCAATGACGGGC	1.3	1.48	-0.871	-1.28	-0.0904	0.246	-0.44	0.906	-1.07	1.26
GATACAGGGTCAGCTAAAGGCCAGAGTATGGAAA	1.25	2.78	0.576	-0.417	2.2	2.68	-0.205	4.25	0.412	4.26
GCTCGCAGGACAAGGTCAGAGCTTTGTCCGTAGA	-0.189	0.355	-1.69	-1.23	-0.0307	1.35	-0.47	1.6	-1.24	3.05
TTACCAAGGTGAGGTGAGGTCGTTGATCCAACTC	1.36	2.9	-0.05	-0.0548	0.645	4.64	0.773	2.2	-0.25	1.93
ATCGAAAGGTAGACGAGGTGAGTATACACCGTTT	0.012	0.628	0.703	0.518	0.162	-0.0156	-0.144	0.31	0.224	0.438
CCAGACAGGTGAAAGGCAACTCAGTCTGGTACGC	0.767	1.08	0.0608	-0.556	0.466	-0.0216	-0.296	0.0824	0.0834	0.639
TCAGACAGGTGAAGGTGACTCAGGTACGCAGTCG	2.42	1.7	0.953	0.0936	0.74	0.711	0.325	0.812	-0.0576	1.62
CCAGACAGGTGAAAGATAACTCAGTCTGGTACGC	1.22	0.571	-0.176	-0.498	0.844	-0.0544	0.127	0.381	0.87	0.534
TCTCGGAGGACACGAAGTTCAGAGCTTTCCAGAG	1.43	-0.00253	-0.707	-1.05	-0.195	1.39	2.87	0.555	-0.518	2.36
CCGACTGGGGCAAGGTTACCAAAACGCACAGCCA	3.12	3.53	-0.395	-0.973	0.0774	0.341	-0.627	1.09	-0.287	1.73
CAAACTAGGTCACACAGGTCAAAGTCCGTGCGTA	8.75	9.19	1.71	1.11	2.43	4.78	4.14	4.85	0.759	4.59
AGTCAAAGTTCAGGACGAGGTAACGTAGAGCACG	0.103	2.2	0.482	0.536	1.57	2.79	0.943	2.87	0.443	4.25
CAGCCTATGTCAGGGCCAGTATAGGAGGAACGTT	-0.717	-0.807	-1.25	-0.192	-0.0188	-0.63	-0.46	-0.507	-0.292	0.105
